Measured values published in PubChem BioAssay (NCI).
Compounds without any hit were thinned out: in the full panel of roughly 83,000, 20% have a hit.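 Note: values are percent growth. 100 is the growth of untreated cells, values between 100 and 0 indicate rising inhibition; between -100 and 0 indicates cell death.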 Active and inactive are the calls of the source. The calls were made as follows: active = growth percent below 10; inactive = the rest.

Key:
Test in all cases: NCI-60 one-dose screen, 48 h (100 = growth as untreated, 0 = no growth, -100 = all killed)
NCI-H23 lung = details: 10 µM unless noted
NCI-H226 lung = details: 10 µM unless noted
NCI-H322M lung = details: 10 µM unless noted
HOP-62 NSCLC = details: 10 µM unless noted
NCI-H460 lung = details: 10 µM unless noted
HOP-92 NSCLC = details: 10 µM unless noted
NCI-H522 lung = details: 10 µM unless noted
A549/ATCC NSCLC = details: 10 µM unless noted
786-0 renal = details: 10 µM unless noted
COLO 205 colon = details: 10 µM unless noted
DU-145 prostate = details: 10 µM unless noted
K-562 leukemia = details: 10 µM unless noted
MALME-3M melanoma = details: 10 µM unless noted
MDA-MB-231 breast = details: 10 µM unless noted
RXF 393 renal = details: 10 µM unless noted
SF-268 CNS = details: 10 µM unless noted
SF-295 CNS = details: 10 µM unless noted
SF-539 CNS = details: 10 µM unless noted
UACC-257 melanoma = details: 10 µM
M14 melanoma = details: 10 µM unless noted

Measured: growth

CN(C)C(=O)c1ccccc1-n1cnc2ccccc2c1=O
inactive: NCI-H23 lung 99.3% | NCI-H226 lung 102% | NCI-H322M lung 98.5% | HOP-62 NSCLC 112% | NCI-H460 lung 101% | HOP-92 NSCLC 117% | NCI-H522 lung 101% | A549/ATCC NSCLC 99.2% | 786-0 renal 101% | COLO 205 colon 109% | DU-145 prostate 105% | K-562 leukemia 108% | MALME-3M melanoma 103% | MDA-MB-231 breast 100% | RXF 393 renal 107% | SF-268 CNS 94.6% | SF-295 CNS 103% | SF-539 CNS 95.5% | UACC-257 melanoma 98.5% | M14 melanoma 101%

COc1ccc(/C=N/Nc2nc(Nc3ccccc3)nc(Nc3ccc(S(N)(=O)=O)cc3)n2)cc1
inactive: NCI-H23 lung 70.3% | NCI-H226 lung 73.2% | NCI-H322M lung 84.6% | HOP-62 NSCLC 80.4% | NCI-H460 lung 55.2% | HOP-92 NSCLC 95.7% | NCI-H522 lung 82.5% | A549/ATCC NSCLC 87.1% | 786-0 renal 73.7% | COLO 205 colon 76.9% | DU-145 prostate 65.3% | K-562 leukemia 49.4% | MALME-3M melanoma 81.3% | MDA-MB-231 breast 67.2% | RXF 393 renal 22.9% | SF-268 CNS 90.9% | SF-295 CNS 70.4% | SF-539 CNS 48% | UACC-257 melanoma 96.4% | M14 melanoma 74.9%

CC(C)=CCC[C@](C)(O)[C@H]1CC[C@]2(C)[C@@H]1CC[C@@H]1[C@@]3(C)CCC(NC(=O)c4ccccc4C(=O)O)C(C)(C)[C@@H]3CC[C@]12C (stereo not given in full)
inactive: NCI-H23 lung 85.8% | NCI-H226 lung 89.7% | NCI-H322M lung 104% | HOP-62 NSCLC 104% | NCI-H460 lung 110% | HOP-92 NSCLC 75.6% | NCI-H522 lung 95.3% | A549/ATCC NSCLC 93.1% | 786-0 renal 99.9% | DU-145 prostate 96.4% | K-562 leukemia 90.8% | MALME-3M melanoma 31.8% | MDA-MB-231 breast 82.6% | RXF 393 renal 101% | SF-268 CNS 95.3% | SF-295 CNS 100% | SF-539 CNS 89.3% | UACC-257 melanoma 30.5% | M14 melanoma 57.8%
active: COLO 205 colon -10.3%

C=C(C)[C@@H]1CC[C@]2(C(=O)ON)CC[C@]3(C)[C@H](CC[C@@H]4[C@@]5(C)C/C(=C/c6ccc(Br)cc6)C(=O)C(C)(C)[C@@H]5CC[C@]43C)[C@@H]12
inactive: NCI-H23 lung 78.4% | NCI-H226 lung 72.6% | NCI-H322M lung 85.1% | HOP-62 NSCLC 85.9% | NCI-H460 lung 71% | HOP-92 NSCLC 73.6% | NCI-H522 lung 66.8% | A549/ATCC NSCLC 54.8% | 786-0 renal 84.8% | COLO 205 colon 88% | DU-145 prostate 79.2% | K-562 leukemia 46.3% | MALME-3M melanoma 83.2% | MDA-MB-231 breast 80.6% | RXF 393 renal 78.4% | SF-268 CNS 81.1% | SF-295 CNS 74.9% | SF-539 CNS 75.9% | UACC-257 melanoma 81.1% | M14 melanoma 76%

O=C(CCCCCCN1CC(=O)N2[C@@H](c3cccc(Cl)c3)c3[nH]c4ccccc4c3C[C@H]2C1=O)NO
active: RXF 393 renal 9.1%
inactive: NCI-H23 lung 71.3% | NCI-H226 lung 102% | NCI-H322M lung 66.4% | HOP-62 NSCLC 51.9% | NCI-H460 lung 43.1% | HOP-92 NSCLC 44.5% | NCI-H522 lung 19.2% | A549/ATCC NSCLC 79.6% | 786-0 renal 79% | COLO 205 colon 36.9% | DU-145 prostate 46.3% | K-562 leukemia 24% | MALME-3M melanoma 29.1% | MDA-MB-231 breast 39.5% | SF-268 CNS 64.4% | SF-295 CNS 52% | SF-539 CNS 50.6% | UACC-257 melanoma 44% | M14 melanoma 45.6%

O=S(=O)(Nc1ccc(C2CC2)cc1)c1ccc(-c2cnc(C3CC3)o2)cc1
inactive: NCI-H23 lung 73.9% | NCI-H226 lung 74.9% | NCI-H322M lung 92.3% | HOP-62 NSCLC 62.2% | NCI-H460 lung 73.2% | HOP-92 NSCLC 77.3% | NCI-H522 lung 59.6% | A549/ATCC NSCLC 62.2% | 786-0 renal 88.5% | COLO 205 colon 88.9% | DU-145 prostate 88.5% | K-562 leukemia 15.7% | MALME-3M melanoma 66.6% | MDA-MB-231 breast 72.5% | RXF 393 renal 74.6% | SF-268 CNS 78% | SF-295 CNS 49.4% | SF-539 CNS 62.9% | UACC-257 melanoma 79.8% | M14 melanoma 53.6%

CN(C)CCn1c2ccc(N)cc2c2nc3ccccc3nc21
inactive: NCI-H23 lung 28.2% | NCI-H226 lung 34.3% | NCI-H322M lung 34.7% | HOP-62 NSCLC 31.5% | HOP-92 NSCLC 47.7% | NCI-H522 lung 30.1% | A549/ATCC NSCLC 25.8% | 786-0 renal 35.6% | DU-145 prostate 25.3% | K-562 leukemia 13.7% | MALME-3M melanoma 44.1% | MDA-MB-231 breast 32.7% | RXF 393 renal 35.4% | SF-268 CNS 43.4% | SF-295 CNS 32.3% | SF-539 CNS 21.3% | UACC-257 melanoma 38.4% | M14 melanoma 35.9%
active: NCI-H460 lung 6.26% | COLO 205 colon 9.4%

O=C(COc1ccc(/C=C2\SC(=O)NC2=O)cc1)Nc1ccc(C(=O)/C=C/c2cc3ccccc3nc2Cl)cc1
active: RXF 393 renal 1.92%
inactive: NCI-H23 lung 65.3% | NCI-H226 lung 74.9% | NCI-H322M lung 97.8% | HOP-62 NSCLC 103% | NCI-H460 lung 86% | HOP-92 NSCLC 88.2% | NCI-H522 lung 65.8% | A549/ATCC NSCLC 78.6% | 786-0 renal 83.6% | COLO 205 colon 96.3% | DU-145 prostate 88.7% | K-562 leukemia 41% | MALME-3M melanoma 98.5% | MDA-MB-231 breast 86.6% | SF-268 CNS 78.2% | SF-295 CNS 75.6% | SF-539 CNS 81.5% | UACC-257 melanoma 75.3% | M14 melanoma 80%

O=C(NCCCCCCNC(=O)c1c2c(nc3ccccc13)-c1cccnc1SC2)c1c2c(nc3ccccc13)-c1cccnc1SC2
active: MALME-3M melanoma -16.5%
inactive: NCI-H23 lung 63.1% | NCI-H226 lung 82.6% | NCI-H322M lung 71.9% | HOP-62 NSCLC 43.9% | NCI-H460 lung 75% | HOP-92 NSCLC 50.8% | NCI-H522 lung 95.7% | A549/ATCC NSCLC 70.6% | 786-0 renal 76.5% | COLO 205 colon 28.8% | DU-145 prostate 104% | K-562 leukemia 73.4% | MDA-MB-231 breast 59.3% | RXF 393 renal 73.4% | SF-268 CNS 77.7% | SF-295 CNS 94.7% | SF-539 CNS 86.8% | UACC-257 melanoma 17.1% | M14 melanoma 30.8%

Cc1nn(-c2ccc(Cl)cc2)c(C)c1N=Nc1ccc2oc(=O)ccc2c1
inactive: NCI-H23 lung 82.4% | NCI-H226 lung 92.9% | NCI-H322M lung 104% | HOP-62 NSCLC 91.7% | NCI-H460 lung 64.9% | HOP-92 NSCLC 76.8% | NCI-H522 lung 81.7% | A549/ATCC NSCLC 77.6% | 786-0 renal 78.8% | COLO 205 colon 105% | DU-145 prostate 74.5% | K-562 leukemia 73.5% | MALME-3M melanoma 89.5% | MDA-MB-231 breast 77.5% | RXF 393 renal 79.4% | SF-268 CNS 85.1% | SF-295 CNS 90% | SF-539 CNS 62.1% | UACC-257 melanoma 94.6% | M14 melanoma 104%

C#C[C@]1(O)CC[C@H]2[C@@H]3CC=C4c5sc(Nc6nc(C)cc(OC)n6)nc5CC[C@]4(C)[C@H]3CC[C@@]21C
active: 786-0 renal -4.27% | RXF 393 renal -34.9% | SF-295 CNS -60% | SF-539 CNS -14.8%
inactive: NCI-H23 lung 71.9% | NCI-H226 lung 71% | NCI-H322M lung 92.9% | HOP-62 NSCLC 40% | NCI-H460 lung 21.9% | HOP-92 NSCLC 43.9% | NCI-H522 lung 88.1% | A549/ATCC NSCLC 53.9% | COLO 205 colon 78.5% | DU-145 prostate 61.4% | K-562 leukemia 14% | MALME-3M melanoma 24% | MDA-MB-231 breast 56.1% | SF-268 CNS 35.8% | UACC-257 melanoma 46.1% | M14 melanoma 27%

Nc1n[nH]c2cccc(C#Cc3cccc(NC(=O)c4cccc(OC(F)(F)F)c4)c3)c12
inactive: NCI-H23 lung 35.1% | NCI-H226 lung 46.8% | NCI-H322M lung 77.3% | HOP-62 NSCLC 59.4% | NCI-H460 lung 58.1% | NCI-H522 lung 49.2% | A549/ATCC NSCLC 71.4% | 786-0 renal 65.3% | COLO 205 colon 49% | DU-145 prostate 71.4% | MDA-MB-231 breast 17.7% | RXF 393 renal 24.2% | SF-268 CNS 50.9% | SF-295 CNS 73.8% | UACC-257 melanoma 63.1% | M14 melanoma 31%
active: HOP-92 NSCLC -9.3% | K-562 leukemia 7.22% | MALME-3M melanoma 2.17% | SF-539 CNS 6.63%

O=C(O)CNS(=O)(=O)c1ccc(Oc2ccc(S(=O)(=O)NCC(=O)O)cc2)cc1
inactive: NCI-H23 lung 101% | NCI-H226 lung 107% | NCI-H322M lung 101% | HOP-62 NSCLC 91.9% | NCI-H460 lung 101% | HOP-92 NSCLC 103% | NCI-H522 lung 94.7% | A549/ATCC NSCLC 101% | 786-0 renal 100% | COLO 205 colon 109% | DU-145 prostate 105% | K-562 leukemia 94.3% | MALME-3M melanoma 99.1% | MDA-MB-231 breast 102% | RXF 393 renal 112% | SF-268 CNS 96.6% | SF-295 CNS 113% | SF-539 CNS 92.7% | UACC-257 melanoma 102% | M14 melanoma 100%

Oc1ccc(CSc2nnc(-c3ccc(Cl)cc3)o2)c2cccnc12
inactive: NCI-H23 lung 27.6% | NCI-H226 lung 60.2% | NCI-H322M lung 26.1% | HOP-62 NSCLC 21.5% | HOP-92 NSCLC 21.8% | NCI-H522 lung 32% | A549/ATCC NSCLC 19.6% | 786-0 renal 27.9% | COLO 205 colon 97.4% | DU-145 prostate 31.8% | K-562 leukemia 16.2% | MALME-3M melanoma 36.8% | MDA-MB-231 breast 52.1% | RXF 393 renal 52.2% | SF-268 CNS 24.2% | SF-539 CNS 17% | UACC-257 melanoma 18.8%
active: NCI-H460 lung 5.72% | SF-295 CNS 5.94% | M14 melanoma 9.55%
